Measurements published in the supplement of paper PMC9023506.
Counter-ions that a name gives are not always drawn.

Tests used:
Details in all cases: 10 µM; exposure time: 3 h pre-incubation + 3 h imaging
[1] = test system: Danio rerio larvae (5 dpf); assay: habituation to 1-s acoustic pulses, difference vs DMSO (percentage points (treated minus DMSO)); higher = more of the behaviour than the DMSO vehicle control
In short: (§1)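 Library drugs were diluted 1000× from DMSO stocks into egg water to reach 10 µM and applied to 5-dpf wild-type zebrafish larvae in 96-well ProxiPlates, 48 larvae per drug. The larvae stayed exposed for 3 h before imaging and for the 3 h of imaging at 28.5 °C. Behaviour scores, given in percentage points, are the treated mean minus the vehicle mean for movement and upper-half location.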

[2] = test system: Danio rerio larvae (5 dpf); assay: excitability to 1-s acoustic pulses, difference vs DMSO (percentage points (treated minus DMSO)); higher = more of the behaviour than the DMSO vehicle control
In short: as §1

[3] = test system: Danio rerio larvae (5 dpf); assay: activity during period 15 (no stimuli), difference vs DMSO (percentage points (treated minus DMSO)); higher = more of the behaviour than the DMSO vehicle control
In short: as §1

[4] = test system: Danio rerio larvae (5 dpf); assay: optomotor response to blue moving lines, difference vs DMSO (percentage points (treated minus DMSO)); higher = more of the behaviour than the DMSO vehicle control
In short: as §1

[5] = test system: Danio rerio larvae (5 dpf); assay: startle response to 20-s acoustic pulses, difference vs DMSO (percentage points (treated minus DMSO)); higher = more of the behaviour than the DMSO vehicle control
In short: as §1

[6] = test system: Danio rerio larvae (5 dpf); assay: optomotor response to fast red moving lines, difference vs DMSO (percentage points (treated minus DMSO)); higher = more of the behaviour than the DMSO vehicle control
In short: as §1

[7] = test system: Danio rerio larvae (5 dpf); assay: optomotor response to green moving lines, difference vs DMSO (percentage points (treated minus DMSO)); higher = more of the behaviour than the DMSO vehicle control
In short: as §1

With `Cc1cccc(CN2CCN(C(c3ccccc3)c3ccc(Cl)cc3)CC2)c1` (stereo not given) [Meclizine dihydrochloride] as the molecule, how does the “habituation to 1-s acoustic pulses” value [1] read?
Its value is -10.1.

And the “excitability to 1-s acoustic pulses” value [2]?
Its value is 9.5.

What about the “activity during period 15” value [3] of the same molecule?
The value was 8.13.

And the “optomotor response to blue moving lines” value [4]?
Its value is -6.39.

With `O=C1CCc2ccc(OCCCCN3CCN(c4cccc(Cl)c4Cl)CC3)cc2N1` [Aripiprazole] as the molecule, how does the “activity during period 15” value [3] read?
Its value is 4.18.

What about the “optomotor response to blue moving lines” value [4] of the same molecule?
Its value is -0.0385.

And the “startle response to 20-s acoustic pulses” value [5]?
Its value is -4.17.

How did the optomotor response [6] turn out when `COCCCOc1cc(C[C@@H](C[C@H](N)[C@@H](O)C[C@H](C(=O)NCC(C)(C)C(N)=O)C(C)C)C(C)C)ccc1OC` [Aliskiren hemifumarate] was run?
Its optomotor response is 2.22.

With `CC(=O)NC[C@H]1CN(c2ccc(N3CCOCC3)c(F)c2)C(=O)O1` [Linezolid] as the molecule, how does the “startle response to 20-s acoustic pulses” value [5] read?
Its value is 2.02.

And the optomotor response [6]?
The optomotor response was 5.73.

For `Cc1cc2c(s1)Nc1ccccc1N=C2N1CCN(C)CC1` [Olanzapine], which “excitability to 1-s acoustic pulses” value [2] is on record?
The value was 3.32.

And the “startle response to 20-s acoustic pulses” value [5]?
Its value is -0.064.

And the optomotor response [6]?
Its optomotor response is 9.42.

Which results are given for `OC(c1cc(C(F)(F)F)nc2c(C(F)(F)F)cccc12)C1CCCCN1` (stereo not given) [Mefloquine hydrochloride]?
activity during period 15 [3]: -1.13; optomotor response [6]: -3.95

For `Nc1cc(N2CCCCC2)nc(N)[n+]1[O-]` [Minoxidil], which “habituation to 1-s acoustic pulses” value [1] is on record?
Its value is 5.2.

What about the “excitability to 1-s acoustic pulses” value [2] of the same molecule?
Its value is 1.

With `CCCCNc1cc(C(=O)O)cc(S(N)(=O)=O)c1Oc1ccccc1` [Bumetanide] as the molecule, how does the “habituation to 1-s acoustic pulses” value [1] read?
The value was -0.875.

With `Cc1cn([C@H]2C=C[C@@H](CO)O2)c(=O)[nH]c1=O` [Stavudine] as the molecule, how does the “excitability to 1-s acoustic pulses” value [2] read?
The value was 3.23.

And the “optomotor response to green moving lines” value [7]?
The value was 1.24.

What about the “startle response to 20-s acoustic pulses” value [5] of the same molecule?
The value was -0.918.

For `CC/C(=C(\c1ccccc1)c1ccc(OCCN(C)C)cc1)c1ccccc1` [Tamoxifen citrate], which “startle response to 20-s acoustic pulses” value [5] is on record?
Its value is -0.535.

With `CN(CCOc1ccc(NS(C)(=O)=O)cc1)CCc1ccc(NS(C)(=O)=O)cc1` [Dofetilide] as the molecule, how does the “activity during period 15” value [3] read?
Its value is -9.09.

What about the “startle response to 20-s acoustic pulses” value [5] of the same molecule?
The value was 0.873.

What does the source list for `Cc1c(-c2ccc(O)cc2)n(Cc2ccc(OCCN3CCCCCC3)cc2)c2ccc(O)cc12` [Bazedoxifene acetate]?
activity during period 15 [3]: -15.7; optomotor response [6]: 0.818

What does the source list for `CCN(Cc1ccncc1)C(=O)C(CO)c1ccccc1` (stereo not given) [Tropicamide]?
habituation to 1-s acoustic pulses [1]: -1.73; activity during period 15 [3]: 6.31; optomotor response [6]: -0.214

Which “excitability to 1-s acoustic pulses” value [2] does the source give for `Cc1nc(Nc2ncc(C(=O)Nc3c(C)cccc3Cl)s2)cc(N2CCN(CCO)CC2)n1` [Dasatinib] here?
The value was 16.9.

And the “activity during period 15” value [3]?
Its value is -15.1.

What about the optomotor response [6] of the same molecule?
The optomotor response was -12.1.

Which results are given for `Nc1cccc2c1CN(C1CCC(=O)NC1=O)C2=O` (stereo not given) [Lenalidomide]?
habituation to 1-s acoustic pulses [1]: -1.09; optomotor response [6]: -0.414

Which “excitability to 1-s acoustic pulses” value [2] does the source give for `CC(c1cc2ccccc2s1)N(O)C(N)=O` (stereo not given) [Zileuton] here?
Its value is 4.34.

What about the “optomotor response to green moving lines” value [7] of the same molecule?
The value was -11.3.

How did the “excitability to 1-s acoustic pulses” value [2] turn out when `CC[C@H]1OC(=O)[C@H](C)[C@@H](O[C@H]2C[C@@](C)(OC)[C@@H](O)[C@H](C)O2)[C@H](C)[C@@H](O[C@@H]2O[C@H](C)C[C@H](N(C)C)[C@H]2O)[C@](C)(O)C[C@@H](C)CN(C)[C@H](C)[C@@H](O)[C@]1(C)O` [Azithromycin] was run?
Its value is 13.

With `OCCN(CCO)c1nc(N2CCCCC2)c2nc(N(CCO)CCO)nc(N3CCCCC3)c2n1` [Dipyridamole] as the molecule, how does the “excitability to 1-s acoustic pulses” value [2] read?
The value was -3.05.

And the “startle response to 20-s acoustic pulses” value [5]?
The value was 6.96.

What about the optomotor response [6] of the same molecule?
The optomotor response was 7.3.
